# From PubChem BioAssay AID504832 (National Center for Advancing Translational Sciences (NCATS), 2011)
# Out of some 310,000 compounds screened, about 18,000 (5.8%) were called active. Another 22% or so got no clear call; they are omitted. The full list was thinned out, with actives kept by preference. Values without a mark were called inactive. Calls come from the whole dose curve; as a rule, active = well fitted inhibition curve with a large enough effect; inconclusive = small, poorly fitted or top-dose-only effect, or another doubt; inactive = no such curve, though single readings can be large or run the other way.
# Assay: Primary qHTS for delayed death inhibitors of the malarial parasite plastid, 48 hour incubation
# Conditions: P. falciparum luciferase growth in erythrocytes; series mostly up to 28.7 µM; activity change, negative = inhibition: at the top concentration
# Excerpt: The goal of this screen is to discover new antimalarial compounds that act by inhibiting the development of the apicoplast in the malarial parasite Plasmodium falciparum. The biochemical processes that make this organelle essential for erythrocytic stage parasites are not well understood. However, antibiotics such as azithromycin and tetracycline, which target the apicoplast translational machinery, have a potent antimalarial effect.
# We have developed a cell-based assay that measures parasite growth based on the expression of an integrated copy of a firefly luciferase reporter. To detect small molecules that cause this "delayed death" phenotype, erythrocytes infected with the luciferase-expressing parasites were incubated with compounds for either one or two generations, corresponding to 48 and 96 hours, respectively. Compounds that inhibit parasite growth in the second generation, but not the first, should be enriched in antimalarials that target the apicoplast. Growth inhibition is detected by a decrease in luciferase activity.
# Assay Provider: David Fidock and Eric Ekland, Columbia University
# Keywords: NIH Roadmap, MLPCN, MLI, MLSMR, qHTS, NCGC, qHTS, malaria, luciferase, viability
# Four microliters of culture medium (RPMI 1640 with 0.5% w/v Albumax (GIBCO), 24 mM sodium bicarbonate and 10 ug/mL gentamycin) were dispensed by a Multi-drop Combi into white solid 1536-well plates (Grenier) and 23 nL compound was added by a pin tool. Four microliters of infected erythrocytes (2% hematocrit, 0.1% parasitemia final concentration) in culture medium were dispensed and the plates incubated for 48 hours at 37 C in 5% CO2. Two microliters of luciferase detection reagent was added and luminescence was detected by a ViewLux (PerkinElmer) reader.
# % is set by controls: 0 for no effect and ±100 for the full control effect; potency is the fitted concentration of half-maximal effect.
SMILES,"activity change, negative = inhibition",Potency
CC(=O)Nc1ccc(NC(=O)CCN2C(=O)C3CC=CCC3C2=O)cc1 (centres undefined),-5.38%,
COc1ccc(NC(=O)Cn2nnc(C(=O)NCCc3ccc(OC)c(OC)c3)c2N)cc1,-10.4%,
Cc1ccc(Oc2nc3ccccc3n3c(C)nnc23)cc1,15.2%,
COc1ccc(OC)c(NC(=O)C2CCCN2S(=O)(=O)c2cccc3nsnc23)c1 (centres undefined),0%,
COc1cc2[nH]c(=O)n(CCC(=O)NC3CCN(Cc4ccccc4)CC3)c(=O)c2cc1OC,21.7%,
CCc1cccc(NC(=O)CCC(=O)O)c1,2.01%,
Cc1ccc(Nc2ncnc3c2cnn3C)c(C)c1,4.24%,
S=C(c1ccccc1)N1CCCC1,6.41%,
O=C(NC(=S)NC1CCCCC1)c1ccc(Cl)cc1,-16.1%,
O=C(NC(=S)Nc1ccccc1N1CCCCC1)c1ccc(F)cc1,,8.28 µM (active)
O=C(CNC(=O)c1cccnc1)N/N=C/c1cccnc1,2.56% [at 0.00184 µM],
CCCc1cc(=O)oc2c(C)c(OCC(=O)Nc3ccccn3)ccc12,-9.35%,
CCCNC(=O)c1cnc(-c2ccccc2)nc1-c1ccccc1,0.447%,
COc1ccc(OC)c(/C(C)=N\NC(=O)c2cc3cc(Cl)ccc3n2C)c1,-1.37%,
CCOC(=O)C1CCN(C(=O)COc2cccc3ccccc23)CC1,-0.738%,
CCOc1ccc(NS(=O)(=O)c2cc(C)c(C)cc2C)cc1,0.582%,
COc1ccc(-c2cc(C(=O)N3CCN(Cc4ccc5c(c4)OCO5)CC3)on2)cc1OC,-17.8%,
CN(C)C(=O)Oc1ccc2c(c1)O/C(=C\c1ccccc1)C2=O,101%,
CC(=O)N1CCN(C(=O)c2cccc(S(=O)(=O)Nc3ccc(C)cc3)c2)CC1,-6.33%,
Cc1ccc(Cl)cc1N1CCN(C(=O)c2cccc3c(=O)c(C)c(-c4ccccc4)oc23)CC1,,9.28 µM (active)
Cc1cc(C)c(NC(=O)C[N+](C)(C)CC(O)COc2cccc3ccccc23)c(C)c1 (centres undefined),,5.22 µM (active)
N#Cc1cccc(CSc2ncnc(N)n2)c1,0.429%,
COc1ccc(NC(=O)CC2SC(N3CCCCC3)=NC2=O)cc1OC (centres undefined),1.93%,
O=C(c1ccco1)N1CCN(C(=O)c2cc(-c3ccccc3F)no2)CC1,35.4%,
CCS(=O)(=O)Nc1ccc(C(=O)NCCSc2ccccc2)cc1,0%,

SMILES,"activity change, negative = inhibition",Potency
O=C(Cc1ccccc1Cl)N1CCN(c2ccccn2)CC1,2.94%,
NC(=O)C1CC(=O)N(c2ccc(OCC(=O)NCc3ccccc3)cc2)C1 (centres undefined),5.28%,
O=C(CCc1nnc2ccc(NCc3ccco3)nn12)Nc1cc(F)ccc1F,8.55%,
COc1ccc(-n2c(C)cc(C(=O)COC(=O)c3cc(OC)c(OC)cc3NC(=O)c3cccs3)c2C)cc1,,4.15 µM (active)
CN1CCN(c2ccc(NC(=O)c3ccc4c(c3)[nH]c(=O)n4Cc3ccc(F)cc3)cc2)CC1,,11.7 µM (active)
COc1ccc(C(=O)OCC(=O)c2ccc(Cl)s2)c(OC)c1OC,9.16%,
COc1ccc(NS(=O)(=O)c2ccc(NC(C)=O)cc2)cc1OC,-1.61%,
COc1ccc(/C=C(/NC(=O)c2ccccc2)C(=O)Nc2cccc(C(=O)O)c2)cc1,2.11%,
Cc1ccc(C(=O)NC23CC4CC(CC(C4)C2)C3)c(Cl)c1,2.76%,
Cn1ncc(Br)c1C(=O)NC1CCCC1,104%,
O=C(NCc1cccc(C(F)(F)F)c1)c1cccc(S(=O)(=O)N2CCN(Cc3ccccc3)CC2)c1,21.4%,
O=C(CCn1nnnc1CN1CCOCC1)N1CCC(c2ccccc2Cl)C1 (centres undefined),51.7%,
Cc1ccccc1-n1nc(SCC(=O)O)sc1=S,6.96%,
CCOc1ccc(NC(=O)CCC(=O)NNC(=O)NC2CCCCC2)cc1,-21.8%,
O=C(c1cc(COc2ccc(F)cc2F)on1)N1CCOCC1,56.8%,
CCn1c(SCc2ccccc2)nc2cc(OC)c(OC)cc2c1=O,,10.4 µM (active)
Cc1ccc(S(=O)(=O)N(C)C)cc1NC(=O)COC(=O)/C=C/c1cccs1,7.2%,
O=C(c1ccco1)N1CCN(C(=S)Nc2cc(F)cc(F)c2)CC1,0.0313%,
CCCCc1nc2ccccc2c(NC(=O)CN2CCN(C)CC2)c1CCC,-17.8%,
Cc1ccc(NS(=O)(=O)c2ccc3c(c2)oc(=O)n3C)c(C)c1,22%,
COc1ccc(-c2noc(CNC(=O)C(C)Oc3ccccc3)n2)cc1 (centres undefined),-23%,
CN(Cc1ccccc1)c1nc2c(c(=O)[nH]c(=O)n2C)n1CCSc1nc2ccccc2[nH]1,,8.28 µM (active)
Cc1c(NC(=O)C(C)Oc2cccc(Cl)c2)c(=O)n(-c2ccccc2)n1C (centres undefined),32.1%,
O=[N+]([O-])c1ccc(Oc2ccc(F)cc2Br)c2ccncc12,,14.7 µM (active)
